Experimental data published in PubChem BioAssay (NCATS).
Values joined by “and” are separate entries in the source; they are usually repeats but may differ in a detail not shown here. Equal entries are not always repeated. Inconclusive results are not listed. Active and inactive are the calls of the source. Unless noted, calls follow the shape of the dose curve; as a rule, active = well fitted curve in the direction sought with a large enough effect in the repeat runs; inconclusive = weak or mixed curves; inactive = no such curve, though single readings can be large; an effect the other way counts as inactive or inconclusive.

What was measured:
[1] = qHTS assay for small molecule agonists of the antioxidant response element (ARE) signaling pathway (AID 651741; active = well fitted activation curve with a large enough effect in the signal ratio; the % refers to the signal ratio; also: % of control where 0% means no effect)
Method in brief: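 Reporter: beta-lactamase under ARE, stably in HepG2. Exposure: 16 h, 37 C, compounds delivered in DMSO by pin tool after 5 h cell preincubation. Readout: FRET substrate fluorescence after 2 h at RT.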

[2] = qHTS assay for small molecule activators of the p53 signaling pathway (AID 651743; active = well fitted activation curve with a large enough effect in the signal ratio, not every such curve was filed as active; the % refers to the signal ratio; also: series mostly up to about 92 µM; % of control where 0% means no effect); details: HCT-116 p53RE-bla, beta-lactamase FRET ratio, 16 h; activation: hits give high values
Method in brief: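 Agonist-mode quantitative HTS in HCT-116 cells carrying a p53-response-element beta-lactamase reporter; 16 h compound treatment at 37 C, then FRET substrate loading for 2 h at room temperature and fluorescence read.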

[3] = qHTS assay for small molecule disruptors of the mitochondrial membrane potential - 1 hr assay (AID 651754; calls by dose curve; also: % is scaled to controls: 0 for no effect and ±100 for the full control effect; nearly all actives have a fitted effect of over 35% in size)
Method in brief: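 Mitochondrial potential in living HepG2 cells after 1 hr compound treatment at 37C was read with Mito-MPS dye added for a further 30 min. Red aggregate and green monomer fluorescence were measured; loss of potential leaves dye as cytoplasmic monomers.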

[4] = qHTS assay for small molecule disruptors of the mitochondrial membrane potential - 5 hr assay (AID 651755; calls by dose curve; also: % is scaled to controls: 0 for no effect and ±100 for the full control effect; nearly all actives have a fitted effect of over 40% in size)
Method in brief: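 Seed HepG2 overnight, add compound, incubate 5 hr at 37C and 5% CO2, stain 30 min with Mito-MPS, then measure monomer (490/535 nm) and aggregate (540/590 nm) fluorescence.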

[5] = biological target: Tumor necrosis factor (Homo sapiens) (UniProt P01375); test: qHTS assay to identify small molecules that stimulate Tumor Necrosis Factor-alpha (TNF-alpha) secretion (AID 651757; active = well fitted curve in the direction sought with a large enough effect in the signal ratio; the % refers to the signal ratio; also: 0% is about no effect)
Method in brief: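 Secreted TNF-alpha quantified by TR-FRET sandwich of two labeled anti-TNF-alpha antibodies, incubated 3 hr at room temperature. Preceded by 17 hr, 37 C compound treatment of THP-1 cells at 3000 cells/well.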

[6] = qHTS assay for environmental chemicals that activate the Aryl hydrocarbon Receptor (AhR) signaling pathway (AID 651777; active = well fitted curve in the direction sought with a large enough effect; an effect the other way counts as inactive or inconclusive; also: % of control where 0% means no effect; nearly all actives have a fitted effect of over 15% in size); details: 1A2-DRE human hepatoma cells, luciferase, 24 h; hits give high values
Method in brief: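 Quantitative HTS in stably transfected human liver-derived cells whose luciferase gene sits downstream of the CYP1A2 promoter and dioxin response element. After 24 hr exposure at 37 C, One-Glo luminescence was measured.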

[7] = biological target: Peroxisome proliferator-activated receptor alpha (Homo sapiens) (UniProt Q07869); test: qHTS assay for small molecule agonists of the peroxisome proliferator-activated receptor alpha (PPARalpha) signaling pathway (AID 651778; active = well fitted curve in the direction sought with a large enough effect; an effect the other way counts as inactive or inconclusive; also: % of control where 0% means no effect); details: PathHunter PPARalpha complementation, chemiluminescence, 6 h; max response: hits give high values
Method in brief: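 Cells plated at 2,000/well and held overnight at 37 C, 5% CO2, then compound added by pin tool for 6 hr; after PathHunter detection reagent and 60 min at room temperature, chemiluminescence from enzyme complementation was read.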

[8] = biological target: Nuclear receptor ROR-gamma (Homo sapiens) (UniProt P51449); test: qHTS assay for small molecule antagonists of the retinoid-related orphan receptor gamma (ROR-gamma) signaling pathway (AID 651802; active = well fitted curve in the direction sought with a large enough effect; an effect the other way counts as inactive or inconclusive;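 also: CHO cells with doxycycline-induced ROR-gamma expression; luciferase reporter luminescence driven by ROR response element; series mostly up to about 92 µM; % is scaled to controls: 0 for no effect and ±100 for the full control effect; nearly all actives have a fitted effect of over 60% in size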)
Method in brief: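 Luminescence (One-Glo, 30 min RT) measured 16 h after compound addition and doxycycline induction at 37C. Reporter: RORE-luciferase under TET-inducible ROR-gamma in CHO cells.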

[9] = qHTS assay for small molecule agonists of the antioxidant response element (ARE) signaling pathway measured by Nrf2-dependant transcriptional activity (AID 720636); also: % of control where 0% means no effect
Method in brief: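 Quantitative HTS format in HepG2 cells stably expressing an ARE-luciferase reporter; 16 hr compound treatment at 37 C, luciferase signal detected with ONE-Glo.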

[10] = qHTS assay for small molecule antagonists of the retinoid-related orphan receptor gamma (ROR-gamma) signaling pathway - cell viability counter screen (AID 720652);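 also: CHO reporter cells with doxycycline-induced ROR-gamma expression; series mostly up to about 92 µM; compound exposure lasted 16 hr before ATP read; % is scaled to controls: 0 for no effect and ±100 for the full control effect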
Method in brief: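 Cytotoxicity counter screen: intracellular ATP (CellTiter-Glo luminescence) measured in the doxycycline-induced CHO RORE-luciferase reporter line after 16 hr compound exposure at 37 C, 5% CO2.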

[11] = qHTS assay for small molecule agonists of the antioxidant response element (ARE) signaling pathway measured by Nrf2-dependant transcriptional activity - cell viability counter screen (AID 720653); details: ARE-bla HepG2 viability, CellTiter-Glo ATP luminescence, 16 h; hits give low values; also: % is scaled to controls: 0 for no effect and ±100 for the full control effect
Method in brief: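 ARE-bla HepG2 cells (2,000/well) rested 5 hrs at 37C/5% CO2, then exposed to compounds in DMSO for 16 hrs. Viability was read in the same wells as intracellular ATP by luminescence, 30 min at room temperature after reagent addition.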

[12] = Cell Proliferation Assay against the TMD8 Cell Line (Caspase readout at 8 hrs) (AID 651713; active = well fitted curve in the direction sought with a large enough effect; an effect the other way counts as inactive or inconclusive;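 also: 0% = DMSO and 100% = 9.2 µM bortezomib caspase signal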)
Method in brief: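 Apoptosis read-out: Caspase-Glo luminescence after 8 h compound exposure of TMD8 lymphoma cells at 37C, 5% CO2. Signals were normalized as percent activity between DMSO and bortezomib (9.2 uM final) controls.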

[13] = qHTS assay to identify small molecules that stimulate interleukin-8 (IL-8) secretion (AID 651758; active = well fitted activation curve with a large enough effect in the signal ratio; the % refers to the signal ratio; also: 0% is about no effect)
Method in brief: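 Quantitative HTS in THP-1 monocytic cells at 2000 cells per well, with 16 hrs compound incubation at 37 C. IL-8 in the medium was then quantified by HTRF immunoassay, read after 1-3 hrs at room temperature.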

Chain of Tumor necrosis factor (Homo sapiens) (P01375 whole entry, looked up): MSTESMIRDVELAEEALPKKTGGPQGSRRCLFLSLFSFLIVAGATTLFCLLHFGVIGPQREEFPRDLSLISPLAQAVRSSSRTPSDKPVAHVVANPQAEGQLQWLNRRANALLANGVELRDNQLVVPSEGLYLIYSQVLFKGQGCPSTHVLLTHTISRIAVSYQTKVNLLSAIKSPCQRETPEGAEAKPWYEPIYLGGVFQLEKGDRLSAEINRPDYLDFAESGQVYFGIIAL
Chain of Peroxisome proliferator-activated receptor alpha (Homo sapiens) (Q07869 whole entry, looked up): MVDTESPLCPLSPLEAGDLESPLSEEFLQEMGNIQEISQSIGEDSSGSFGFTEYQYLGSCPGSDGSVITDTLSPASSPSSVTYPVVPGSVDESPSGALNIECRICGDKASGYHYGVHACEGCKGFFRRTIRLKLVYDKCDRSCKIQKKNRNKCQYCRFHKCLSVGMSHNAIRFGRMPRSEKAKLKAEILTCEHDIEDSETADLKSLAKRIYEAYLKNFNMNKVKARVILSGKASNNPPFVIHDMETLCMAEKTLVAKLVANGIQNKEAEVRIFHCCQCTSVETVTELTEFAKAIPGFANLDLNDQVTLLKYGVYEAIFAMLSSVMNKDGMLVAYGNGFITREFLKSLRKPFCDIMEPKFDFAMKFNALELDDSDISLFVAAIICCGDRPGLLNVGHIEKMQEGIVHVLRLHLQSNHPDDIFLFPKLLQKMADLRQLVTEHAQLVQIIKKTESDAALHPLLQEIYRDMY
Chain of Nuclear receptor ROR-gamma (Homo sapiens) (P51449 whole entry, looked up): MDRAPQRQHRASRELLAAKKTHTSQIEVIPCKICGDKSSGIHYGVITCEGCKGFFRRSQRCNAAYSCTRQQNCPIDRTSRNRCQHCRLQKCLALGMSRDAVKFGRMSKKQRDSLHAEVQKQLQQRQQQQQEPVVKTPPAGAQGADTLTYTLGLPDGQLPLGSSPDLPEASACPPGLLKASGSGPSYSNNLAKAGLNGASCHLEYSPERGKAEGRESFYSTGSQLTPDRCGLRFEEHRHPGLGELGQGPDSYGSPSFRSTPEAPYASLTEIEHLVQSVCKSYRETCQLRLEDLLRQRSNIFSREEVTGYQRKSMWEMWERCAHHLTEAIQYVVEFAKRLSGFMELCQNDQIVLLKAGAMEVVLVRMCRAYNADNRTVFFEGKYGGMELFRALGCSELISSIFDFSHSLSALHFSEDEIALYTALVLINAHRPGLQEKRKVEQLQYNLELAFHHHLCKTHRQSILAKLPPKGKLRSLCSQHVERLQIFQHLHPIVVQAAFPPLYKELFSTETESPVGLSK

Cc1ccccc1
inactive: Potency [1] | activation [2] 0.393% and -4.17% | outcome [3] | outcome [4] | outcome [5] | activation [6] 0.0379% and -2.19% | max response [7] 0.399% and -0.58% | outcome [8] | outcome [9] | outcome [10] | max response [11] 6.91% and 8.68%

Cc1nnc(C(C)C)n1C1CC2CCC(C1)N2CC[C@H](NC(=O)C1CCC(F)(F)CC1)c1ccccc1 (some centres not stated)
inactive: Potency [12]

O=S(=O)(O)O
inactive: Potency [1] | outcome [3] | outcome [4] | outcome [5] | Potency [13] | activation [6] -0.349% and 1.61% | max response [7] -1.64% and -3.82% | outcome [9] | outcome [10] | max response [11] -6.94% and 4.69%
